Reference: article PMC4336329 (PLoS ONE, 2015)
The campaign covered roughly 310,000 compounds. About 14,000 (4.5%) showed an effect of 50% or more. The effect is printed as a negative number. The sample as a whole holds a higher share of strong results than the screen did.

The compounds below were run against human ether-à-go-go-related gene (hERG) potassium channel (human, UniProt Q12809) (assay: primary screen, population patch clamp on CHO cells stably expressing hERG; higher = less effect of the substance).
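Further: peak tail current of the secondary pulse compared with the same well before compound.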

Chain of human ether-à-go-go-related gene (hERG) potassium channel (Q12809 whole entry, looked up): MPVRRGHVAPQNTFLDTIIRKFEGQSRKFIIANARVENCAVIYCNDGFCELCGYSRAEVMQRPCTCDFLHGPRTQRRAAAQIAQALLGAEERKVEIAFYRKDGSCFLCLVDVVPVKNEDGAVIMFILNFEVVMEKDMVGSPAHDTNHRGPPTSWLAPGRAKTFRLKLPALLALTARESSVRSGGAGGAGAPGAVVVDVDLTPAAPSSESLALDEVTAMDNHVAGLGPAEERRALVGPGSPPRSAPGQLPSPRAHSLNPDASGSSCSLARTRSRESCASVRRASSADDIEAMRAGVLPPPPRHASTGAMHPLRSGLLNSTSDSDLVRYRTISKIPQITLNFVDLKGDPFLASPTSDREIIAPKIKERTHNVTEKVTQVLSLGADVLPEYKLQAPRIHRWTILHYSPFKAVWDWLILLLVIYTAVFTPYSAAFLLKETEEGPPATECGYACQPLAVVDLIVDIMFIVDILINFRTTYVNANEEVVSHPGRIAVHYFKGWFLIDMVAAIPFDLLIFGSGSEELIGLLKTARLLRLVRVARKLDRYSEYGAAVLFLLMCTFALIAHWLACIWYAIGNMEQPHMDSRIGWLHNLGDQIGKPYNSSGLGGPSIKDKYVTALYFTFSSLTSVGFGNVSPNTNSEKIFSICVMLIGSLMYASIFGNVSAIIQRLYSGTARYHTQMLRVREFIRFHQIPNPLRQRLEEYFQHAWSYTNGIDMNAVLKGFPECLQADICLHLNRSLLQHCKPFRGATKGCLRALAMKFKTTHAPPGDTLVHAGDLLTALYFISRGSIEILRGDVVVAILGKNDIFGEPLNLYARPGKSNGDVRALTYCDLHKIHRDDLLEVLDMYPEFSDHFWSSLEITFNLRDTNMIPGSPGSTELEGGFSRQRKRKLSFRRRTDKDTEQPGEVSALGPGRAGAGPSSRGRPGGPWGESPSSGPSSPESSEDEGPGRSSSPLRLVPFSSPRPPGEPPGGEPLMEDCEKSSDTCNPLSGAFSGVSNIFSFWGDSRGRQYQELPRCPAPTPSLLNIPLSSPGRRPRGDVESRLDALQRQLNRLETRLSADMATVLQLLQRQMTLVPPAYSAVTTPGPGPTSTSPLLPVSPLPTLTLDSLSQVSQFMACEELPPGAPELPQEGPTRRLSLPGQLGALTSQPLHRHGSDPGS

Compound	hERG current change (%, negative = inhibition) at 10uM [%]
CCc1noc(C)c1C(=O)NNC(=O)c1ccccc1F	21
COc1ccc(C(=O)/C=C/NCc2ccc(C)cc2)cc1	-17.2
COc1ccccc1CCCNC(=O)C1CCC(=O)N(CCc2cccc(F)c2)C1 (stereo not drawn)	-19.1
NNC(=O)c1cc2c(s1)-c1cc(Cl)ccc1SC2	10.3
CC(OC(=O)CCCNC(=O)c1ccc(Cl)cc1)C(=O)N(C)Cc1ccccc1 (stereo not drawn)	-54.2
CCOc1ccc(NC(=O)CN(C)C(=O)C2CCCC2)cc1OCC	27.8
CSCCC(NC(=O)c1ccc(Cl)cc1)C(=O)OCC(=O)N1CCCC1=O (stereo not drawn)	-2.69
COc1ccc(C(=O)NC2CCN(Cc3c(F)cccc3Cl)CC2)cc1OC	-1.46
Cc1cc(C)n(CC(O)CN(c2cccc([N+](=O)[O-])c2)S(=O)(=O)c2ccccc2)n1 (stereo not drawn)	7.08
COCCn1nnnc1C(c1ccc(OC)cc1)N1CCN(C(=O)c2ccco2)CC1.Cl (stereo not drawn)	-4.77
CN1CCN(c2ccc(Cl)cc2NC(=O)CC2OC(=O)c3ccccc32)CC1 (stereo not drawn)	-74.5
O=C(NCCCN1CCCC1)c1ccc2c(Cl)c3c(nc2c1)CCCC3	-50.1
CN1CCN(C(=O)c2ccc3c(c2)NC(=O)C(N2CCOCC2)S3)CC1 (stereo not drawn)	3.85
CN1CCN(C(=O)c2ccccc2-c2nc(-c3ccccc3)no2)CC1	-25.5
O=C(NCc1ccccc1)C1c2ccccc2Oc2ccccc21	7.83
C=CCNC(=S)NNc1nc(Nc2ccccc2)nc(N2CCCCC2)n1	10.3
COc1ccc(CCNC(=O)c2cccc3ccccc23)cc1OC	7.77
CCOc1cc(C)nc(N2CCN(C3CCCCC3)CC2)n1	-67.5
CCN(CC)S(=O)(=O)c1cccc(-c2nnc(SCc3ncc(-c4ccccc4)o3)n2C)c1	-68.2
CNC(=O)c1ccc(NC(=O)CC2SC(N3CCCC3)=NC2=O)cc1 (stereo not drawn)	-4.89
CC(C)C(NC(=O)c1ccc(C(C)(C)C)cc1)C(=O)NC1=NCCS1 (stereo not drawn)	-6.13
Cn1c(CNC(=O)c2cccs2)n[nH]c1=S	18.1
COC(=O)C1=C(c2ccc(C(C)=O)cc2)C[C@@H]2CC[C@H]1N2C(=O)N1CCCC1	0.9
Cn1c(SCc2nc3ccccc3[nH]2)nnc1-c1cnccn1	10.2

Compound	hERG current change (%, negative = inhibition) at 10uM [%]
O=c1[nH]c(=O)n(CCC2=CCCCC2)c(O)c1C=NCCCn1ccnc1	-17.6
O=C(NCC1CC1)C1CCCN(S(=O)(=O)c2ccc(-n3cnnn3)cc2)C1 (stereo not drawn)	-63.7
CCC(NC(=O)COc1ccc([N+](=O)[O-])cc1)c1ccccc1 (stereo not drawn)	-50.7
CCCN(Cc1cc2ccccc2[nH]c1=O)C(=O)c1cccc([N+](=O)[O-])c1	-16.8
CNc1nc(SC(C)C(=O)Nc2ccc(Cl)c(Cl)c2)nc(N2CCOCC2)n1 (stereo not drawn)	19.6
O=C(CSc1nc(C(F)(F)F)cc(=O)[nH]1)Nc1nccs1	18.5
CC(C)(C)c1ccc(OCC(=O)O)cc1	17.9
CCN1CCN(Cc2cc(Br)ccc2O)CC1	-22.7
N#C/C(=C\c1c(N2CCC(C(N)=O)CC2)nc2ccccn2c1=O)S(=O)(=O)c1ccccc1	-4.45
COc1ccc(C2c3ccc4ccccc4c3Oc3ncn(CCN4CCOCC4)c(=N)c32)cc1OC (stereo not drawn)	-53.4
c1coc(CN=C2NC(=NCc3ccco3)c3ccccc32)c1	-66.4
Cc1cc(C)n(-c2ccc(NC(=O)C3CCCCN3C(=O)c3sccc3C)cc2)n1 (stereo not drawn)	14.5
C=CCN(CC=C)C(=O)C[n+]1ccc(C(N)=O)cc1.[Cl-]	-0.0573
OCCC1CN(CC(c2ccccc2)c2ccccc2)CCN1C1CCCC1 (stereo not drawn)	-71.2
COc1ccc(C(=O)/C=C2\NCCc3cc(OC)c(OC)cc32)cc1OC	11.6
COc1ccccc1C(=O)N/C(=C/c1ccc(Br)cc1)C(=O)NCC(=O)O	-8.44
COc1cc(-c2noc(C)c2C#Cc2ccccn2)cc(OC)c1OC	-29
O=C(CNc1cccc2ccccc12)N/N=C/c1cccc(Oc2ccccc2)c1	18.2
Cc1ccc(C2(C)NC(=O)N(CC(=O)Nc3cc(C)on3)C2=O)cc1 (stereo not drawn)	-10.7
O=C(NCCc1ccccc1)/C(=C\c1cccc([N+](=O)[O-])c1)NC(=O)c1ccco1	-78.6
CCOc1cc(CNCCCN2CCOCC2)ccc1OCC(=O)Nc1cccc2ccccc12.Cl	-7.77
Cc1ccc(C(=O)O/N=C(\N)c2nonc2N)cc1	-8.67
O=C(c1ccccc1F)N1CCN(c2ccc([N+](=O)[O-])c3ncccc23)CC1	-68.1
Cc1ccc2nc(N/N=C\c3ccc([N+](=O)[O-])o3)nc(-c3ccccc3)c2c1	-72.6

Compound	hERG current change (%, negative = inhibition) at 10uM [%]
CCOc1ccc(NC(=O)CN2CCN(CC(=O)Nc3cc(OC)cc(OC)c3)CC2)cc1	-74.9
COc1ccc(NC(=O)c2ccccc2OCc2c(C)noc2C)cc1OC	-37.5
O=C(NC1CCCc2ccccc21)C1CCN(S(=O)(=O)N2CCCCCC2)CC1 (stereo not drawn)	-12.8
COC(=O)Cn1cc(C(=O)c2ccccc2F)c2ccccc21	-1.29
CC(C)Oc1ccc(OCCCN2CCCCCC2)cc1.O=C(O)C(=O)O	-54.8
O=C(COc1ccc(Cl)cc1Cl)NCCCNC(=O)c1cnccn1	-56.5
Cc1cccc(C(=O)N2CCN(CCNC(=O)C(=O)Nc3ccc(F)cc3)CC2)c1	-38.8
N#Cc1ccccc1Sc1ccccc1C(=O)Nc1ccccc1	0.339
O=C(NCC(O)CO)c1csc(Nc2cccc3ccccc23)n1 (stereo not drawn)	-2.43
O=C(Cc1csc(-c2ccccc2)n1)NCc1ccco1	-1.66
COC(=O)CN1CCN(C(=O)c2ccco2)CC1	10
Cc1ccc(C)n1-c1nnc(N2CCC(C(=O)NCCCN3CC(C)CC(C)C3)CC2)s1 (stereo not drawn)	-17.7
COc1ccc(-c2nnc(SCc3ccc(C(=O)O)cc3)o2)cc1OC	13.7
Cc1nc2cc(NCc3ccccc3O)ccc2n1Cc1ccccc1	13.8
CCCCNC(=O)O[C@H]1C[C@@H]2CCN3C(=O)CCC[C@H]([C@H]1CC)[C@H]23	-8.19
O=C(Nc1cccc(C(=O)O)c1)/C(=C\c1ccc2c(c1)OCO2)NC(=O)c1ccc(Br)cc1	17.9
CCOc1c(N2CCCCC2)c(=O)c1=O	0.507
COCCNc1nc2c(c(=O)n(Cc3ccccc3F)c(=O)n2C)n1C	-15.8
CC(C)=CCCC(C)CN1CCC(O)CC1 (stereo not drawn)	-2.96
Cc1cc2cc(CCNC(=O)c3cccc([N+](=O)[O-])c3)c(=O)[nH]c2cc1C	-47.1
C/C(=N\NC(=O)C1CC1c1ccccc1)c1ccc(C)s1 (stereo not drawn)	-6.02
O=C(C[n+]1cccc(CO)c1)Nc1nc2ccccc2s1.[Cl-]	-9.18
CCCC(=O)c1ccc(N2CCCC2)c(F)c1	6.96
CCN1C(=O)N[C@@H](c2cccc(C(F)(F)F)c2)[C@@H](C(=O)OC)[C@H]1C	-19

Compound	hERG current change (%, negative = inhibition) at 10uM [%]
CCc1cc(C(=O)OC)c(NC(=O)CC2SC(N)=NC2=O)s1 (stereo not drawn)	-6.56
CCCCCN1C=CC=C/C1=C\C=C(C#N)C#N	-70.9
COC(=O)C1Sc2[nH]c(=O)sc2C(c2ccc(Cl)cc2)C1C(=O)OC (stereo not drawn)	-67
CC1CCN(S(=O)(=O)c2ccc3c(c2)c(=O)c(C(=O)N2CCOCC2)cn3C)CC1	13.5
COc1c(C)cccc1C(=O)Nc1ccc(N2CCN(S(C)(=O)=O)CC2)cc1	5.12
CCC(=O)Nc1sc2c(c1C(N)=O)CCC2	-15.7
COc1ccc2oc(C(=O)OCC(=O)NC3CC3)c(C)c2c1	11
O=C1CN(C(=O)c2cc3ccccc3oc2=O)C(c2ccc(F)cc2)c2cc(F)ccc2N1 (stereo not drawn)	-32.1
COc1ccc(-c2nnc3n2CCCCC3)cc1	19.9
COc1cc(C(=O)OCc2ccc([N+](=O)[O-])cc2)cc(OC)c1OC	2.74
Cc1cc(C)c(OCCCNCc2ccccc2)c(Br)c1.O=C(O)C(=O)O	-10.7
O=C(O)C(=O)O.O=S(=O)(c1ccc(F)cc1)N1CCN(CC(O)COc2ccccc2F)CC1 (stereo not drawn)	-14.5
CCc1ccc(NC2CC(=O)N(CCc3ccc(OC)c(OC)c3)C2=O)cc1 (stereo not drawn)	-13.4
COc1ccc(NC(=O)c2cccc([N+](=O)[O-])c2)cc1	13
CN1CCN(C(=O)COc2ccc3ccccc3c2)CC1	-3.47
COc1ccccc1N1CCN(CCCC(=O)c2ccc(F)cc2)CC1	-71.7
NC(=O)C1CCN(CCC(=O)Nc2ccc(F)c(F)c2)CC1	11.1
O=C(CSc1nnc(CNC(=O)c2ccco2)o1)Nc1cccc(C(F)(F)F)c1	-48.3
COc1cc(C(=O)NCCCN2CCCC2=O)cc(Br)c1OCc1ccccc1	-50.7
COc1ccc(/C=C(\NC(=O)c2ccc(C)cc2)C(=O)NCCCn2ccnc2)cc1	-86.4
O=C(Nc1ccc(Oc2cccnc2)cc1)C1CCN(Cc2cccc(Cl)c2)CC1	-52.8
